From PubChem BioAssay (NCATS)
Several values for one entry are separate records, joined by “and”; a condition that tells them apart may be missing. Equal entries are not always repeated. Records with an inconclusive call do not appear. Activity calls are given as the source filed them. Unless noted, calls come from the whole dose curve; as a rule, active = well fitted curve in the direction sought with a large enough effect; inconclusive = small, poorly fitted or top-dose-only effect, or another doubt; inactive = no such curve, though single readings can be large; an effect the other way counts as inactive or inconclusive.

Legend:
[1] = qHTS assay for small molecule disruptors of the mitochondrial membrane potential - 1 hr assay (AID 651754; calls by dose curve; note: % is set by controls: 0 for no effect and ±100 for the full control effect; nearly all actives have a fitted effect of over 35% in size)
Outline: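 Mitochondrial potential in living HepG2 cells after 1 hr compound treatment at 37C was read with Mito-MPS dye added for a further 30 min. Red aggregate and green monomer fluorescence were measured; loss of potential leaves dye as cytoplasmic monomers.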

[2] = qHTS assay for small molecule disruptors of the mitochondrial membrane potential - 5 hr assay (AID 651755; calls by dose curve; note: % is set by controls: 0 for no effect and ±100 for the full control effect; nearly all actives have a fitted effect of over 40% in size)
Outline: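 Membrane-potential dye readout: red aggregate (540 ex/590 em) versus green monomer (490 ex/535 em) fluorescence after 30 min dye loading, following 5 hr compound exposure at 37C of overnight-plated HepG2 cells.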

[3] = target: Tumor necrosis factor (Homo sapiens) (UniProt P01375); test: qHTS assay to identify small molecules that stimulate Tumor Necrosis Factor-alpha (TNF-alpha) secretion (AID 651757; active = well fitted curve in the direction sought with a large enough effect in the signal ratio; the % refers to the signal ratio; note: 0% is about no effect)
Tumor necrosis factor (Homo sapiens), sequence (P01375 whole entry, looked up): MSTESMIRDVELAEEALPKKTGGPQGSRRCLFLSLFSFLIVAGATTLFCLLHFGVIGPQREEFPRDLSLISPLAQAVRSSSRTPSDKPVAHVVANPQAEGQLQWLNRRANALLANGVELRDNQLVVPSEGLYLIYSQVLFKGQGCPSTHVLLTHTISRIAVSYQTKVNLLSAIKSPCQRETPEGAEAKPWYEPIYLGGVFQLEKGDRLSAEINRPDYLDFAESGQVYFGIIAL
Outline: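 Secreted TNF-alpha quantified by TR-FRET sandwich of two labeled anti-TNF-alpha antibodies, incubated 3 hr at room temperature. Preceded by 17 hr, 37 C compound treatment of THP-1 cells at 3000 cells/well.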

[4] = qHTS assay to identify small molecules that stimulate interleukin-8 (IL-8) secretion (AID 651758; active = well fitted activation curve with a large enough effect in the signal ratio; the % refers to the signal ratio; note: 0% is about no effect)
Outline: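 Secreted IL-8 measured homogeneously by TR-FRET (two labelled anti-IL-8 antibodies, 1-3 h at room temperature) after a 16 h, 37 C compound treatment of THP-1 cells at 2000 cells/well.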

[5] = qHTS assay for environmental chemicals that activate the Aryl hydrocarbon Receptor (AhR) signaling pathway (AID 651777); conditions: 1A2-DRE human hepatoma cells, luciferase, 24 h; activation: active compounds read high; note: % of control where 0% means no effect; nearly all actives have a fitted effect of over 15% in size
Outline: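 AhR activation is scored as a rise in luciferase from a stable DRE–CYP1A2 promoter construct in human hepatoma cells. Treatment lasts 24 hr at 37 C; detection uses One-Glo after 30 min at room temperature.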

[6] = target: Peroxisome proliferator-activated receptor alpha (Homo sapiens) (UniProt Q07869); test: qHTS assay for small molecule agonists of the peroxisome proliferator-activated receptor alpha (PPARalpha) signaling pathway (AID 651778); conditions: PathHunter PPARalpha complementation, chemiluminescence, 6 h; active compounds read high; note: % of control where 0% means no effect
Peroxisome proliferator-activated receptor alpha (Homo sapiens), sequence (Q07869 whole entry, looked up): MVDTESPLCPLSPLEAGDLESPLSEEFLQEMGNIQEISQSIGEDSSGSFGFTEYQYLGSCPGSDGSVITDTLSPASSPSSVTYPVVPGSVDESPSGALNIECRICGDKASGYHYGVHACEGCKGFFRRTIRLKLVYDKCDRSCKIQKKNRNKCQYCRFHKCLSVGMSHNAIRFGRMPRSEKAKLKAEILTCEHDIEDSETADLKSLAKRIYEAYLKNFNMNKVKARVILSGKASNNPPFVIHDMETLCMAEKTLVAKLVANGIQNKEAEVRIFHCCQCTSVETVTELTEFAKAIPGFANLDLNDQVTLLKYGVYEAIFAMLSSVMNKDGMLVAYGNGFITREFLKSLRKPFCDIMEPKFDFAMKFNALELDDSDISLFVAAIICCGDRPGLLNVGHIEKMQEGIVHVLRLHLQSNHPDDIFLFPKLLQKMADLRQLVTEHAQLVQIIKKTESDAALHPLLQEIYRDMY
Outline: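 Chemiluminescence from complemented enzyme reported PPARalpha activation in cells after 6 hr of compound treatment at 37 C. The detection reagent was incubated for 60 min at room temperature, and compounds were scored as agonists.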

[7] = qHTS assay for small molecule agonists of the antioxidant response element (ARE) signaling pathway measured by Nrf2-dependant transcriptional activity (AID 720636; active = well fitted curve in the direction sought with a large enough effect in the repeat runs; an effect the other way counts as inactive or inconclusive;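 note: HepG2 cells with an ARE-driven luciferase reporter; % of control where 0% means no effect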)
Outline: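 First, ARE-luc HepG2 cells attached for 6 hr at 37 C in 1% dialyzed FBS medium. Next, compound or DMSO was added and incubated 16 hr. Finally, ONE-Glo reagent was added and luminescence measured after 30 min.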

[8] = qHTS assay for small molecule agonists of the antioxidant response element (ARE) signaling pathway measured by Nrf2-dependant transcriptional activity - cell viability counter screen (AID 720653; active = well fitted curve in the direction sought with a large enough effect in the repeat runs; an effect the other way counts as inactive or inconclusive; note: % is set by controls: 0 for no effect and ±100 for the full control effect); conditions: ARE-bla HepG2 viability, CellTiter-Glo ATP luminescence, 16 h; active compounds read low
Outline: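 Cytotoxicity counter screen: intracellular ATP quantified by CellTiter-Glo luminescence in the same ARE-bla HepG2 plates, after 16 h compound exposure and a 2 h beta-lactamase substrate step.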

[9] = qHTS assay for small molecule antagonists of the retinoid-related orphan receptor gamma (ROR-gamma) signaling pathway - cell viability counter screen (AID 720652; active = well fitted curve in the direction sought with a large enough effect in the repeat runs; an effect the other way counts as inactive or inconclusive;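 note: CHO reporter cells with doxycycline-induced ROR-gamma expression; series mostly up to about 92 µM; compound exposure lasted 16 hr before ATP read; % is set by controls: 0 for no effect and ±100 for the full control effect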)
Outline: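 Cytotoxicity counter screen: intracellular ATP (CellTiter-Glo luminescence) measured in the doxycycline-induced CHO RORE-luciferase reporter line after 16 hr compound exposure at 37 C, 5% CO2.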

[10] = target: Nuclear receptor ROR-gamma (Homo sapiens) (UniProt P51449); test: qHTS assay for small molecule antagonists of the retinoid-related orphan receptor gamma (ROR-gamma) signaling pathway (AID 651802);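 note: CHO cells with doxycycline-induced ROR-gamma expression; luciferase reporter luminescence driven by ROR response element; series mostly up to about 92 µM; % is set by controls: 0 for no effect and ±100 for the full control effect; nearly all actives have a fitted effect of over 60% in size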
Nuclear receptor ROR-gamma (Homo sapiens), sequence (P51449 whole entry, looked up): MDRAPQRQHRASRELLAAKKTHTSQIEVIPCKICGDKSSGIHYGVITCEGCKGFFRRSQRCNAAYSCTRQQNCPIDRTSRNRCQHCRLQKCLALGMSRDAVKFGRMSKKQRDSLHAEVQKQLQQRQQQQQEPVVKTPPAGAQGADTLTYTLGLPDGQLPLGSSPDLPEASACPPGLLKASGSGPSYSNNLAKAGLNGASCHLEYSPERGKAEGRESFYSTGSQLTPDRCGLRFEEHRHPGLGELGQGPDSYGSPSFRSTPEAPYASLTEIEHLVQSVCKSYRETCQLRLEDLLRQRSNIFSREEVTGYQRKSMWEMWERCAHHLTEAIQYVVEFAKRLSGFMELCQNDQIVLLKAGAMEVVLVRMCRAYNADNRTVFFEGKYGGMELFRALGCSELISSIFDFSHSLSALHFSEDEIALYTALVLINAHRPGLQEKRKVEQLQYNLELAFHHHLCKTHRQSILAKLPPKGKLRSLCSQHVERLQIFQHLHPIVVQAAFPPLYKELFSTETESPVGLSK
Outline: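 Luminescence (One-Glo, 30 min RT) measured 16 h after compound addition and doxycycline induction at 37C. Reporter: RORE-luciferase under TET-inducible ROR-gamma in CHO cells.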

CC(=O)Nc1ccccc1C
inactive: Potency [1] | Potency [2] | Potency [3] | Potency [4] | activation [5] -0.35% | max response [6] -1.36% | outcome [7] | max response [8] -6.99%

Cc1cc(C(=O)O)ccc1[N+](=O)[O-]
inactive: Potency [1] | Potency [2] | Potency [3] | Potency [4] | activation [5] 1.35% | max response [6] -0.276% | outcome [7] | Potency [9] | max response [8] -1.45%

CN(C)CCCNCCCN
inactive: Potency [1] | Potency [2] | Potency [3] | activation [5] 0.0352% | max response [6] -2.56% | Potency [10] | outcome [7] | Potency [9] | max response [8] -2.03%

O=C(O)c1cc(Cl)cc(Cl)c1
inactive: Potency [1] | Potency [2] | Potency [3] | Potency [4] | activation [5] 0.13% | max response [6] -2.98% | Potency [9] | max response [8] 0.662%

CCOCC(=O)O
inactive: Potency [1] | Potency [2] | Potency [3] | Potency [4] | activation [5] -0.35% | max response [6] -1.55% | outcome [7] | max response [8] 1.2%

O=[N+]([O-])c1ccccc1CCO
inactive: Potency [1] | Potency [2] | Potency [3] | activation [5] 0.213% | max response [6] -1.29% | Potency [10] | outcome [7] | Potency [9] | max response [8] -3.69%

Cc1ccc(Cl)cc1N
inactive: Potency [1] | Potency [2] | Potency [3] | activation [5] -0.729% | max response [6] -6.36% | Potency [10] | outcome [7] | Potency [9] | max response [8] 6.01%

CNC(=O)c1ccccc1
inactive: Potency [1] | Potency [2] | Potency [3] | activation [5] -0.192% | max response [6] -1.17% | Potency [10] | outcome [7] | Potency [9] | max response [8] -3.92%

CCCCCO
inactive: Potency [1] | Potency [2] | Potency [3] | activation [5] 0.0119% | max response [6] -2.11% | Potency [10] | outcome [7] | Potency [9] | max response [8] 3.66%

CC1CCC2CC1C2(C)C (centres undefined)
inactive: Potency [1] | Potency [2] | Potency [3] | Potency [4] | activation [5] -0.275% | max response [6] -3.48% | outcome [7] | max response [8] 1.21%

CC(O)CC(C)O (centres undefined)
inactive: Potency [1] | Potency [2] | Potency [3] | activation [5] -0.953% | max response [6] -0.949% | Potency [10] | outcome [7] | max response [8] -7.28%

O=C1C=CCCC1
inactive: Potency [1] | Potency [2] | Potency [3] | activation [5] 0.397% | max response [6] 2.89% | Potency [10] | outcome [7] | Potency [9] | max response [8] 4.99%

NC(=O)NC(N)=O
inactive: Potency [1] | Potency [2] | Potency [3] | activation [5] 2.56% | max response [6] -2.74% | Potency [10] | outcome [7] | Potency [9] | max response [8] -4.93%

Cc1ccc(C(=O)O)cc1
inactive: Potency [1] | Potency [2] | Potency [3] | activation [5] -0.0785% | max response [6] 2.54% | Potency [10] | outcome [7] | Potency [9] | max response [8] 8.21%

CC(C)(C)c1ccc(OCC2CO2)cc1 (centres undefined)
inactive: Potency [1] | Potency [2] | Potency [3] | activation [5] 8.83% | max response [6] -5.01% | Potency [10] | outcome [7] | max response [8] 4.81%

Cc1cc(C)cc(N)c1
inactive: Potency [1] | Potency [2] | Potency [3] | activation [5] 2.65% | max response [6] -1.33% | Potency [10] | outcome [7] | max response [8] -5.34%

CCc1ccccc1O
inactive: Potency [1] | Potency [2] | Potency [3] | activation [5] -0.147% | max response [6] -2.08% | Potency [10] | outcome [7] | Potency [9] | max response [8] 4.85%

Cc1ccc2ncccc2c1
inactive: Potency [1] | Potency [2] | Potency [3] | activation [5] 3.02% | max response [6] -2.02% | Potency [10] | outcome [7] | Potency [9] | max response [8] 5.85%

CC(C)c1ccccc1
inactive: Potency [1] | Potency [2] | Potency [3] | activation [5] -1.48% | max response [6] 3.38% | Potency [10] | outcome [7] | Potency [9] | max response [8] -7.17%

Nc1ccccc1S(=O)(=O)O
inactive: Potency [1] | Potency [2] | Potency [3] | activation [5] -0.162% | max response [6] -3.61% | Potency [10] | outcome [7] | Potency [9] | max response [8] -0.944%

CCCC(Cl)CCCC(Cl)CCC(Cl)CCC(Cl)CCC(Cl)CCCC(Cl)CCC (centres undefined)
inactive: Potency [1] | Potency [2] | Potency [3] | activation [5] -0.261% | max response [6] -3.72% | Potency [10] | outcome [7] | Potency [9] | max response [8] -6.05%

O=C1OC(=O)c2c(Cl)c(Cl)c(Cl)c(Cl)c21
inactive: Potency [1] | Potency [2] | Potency [3] | activation [5] 0.646% and 1.03% | max response [6] 0.893% and -0.287% | Potency [10] | outcome [7] | Potency [9] | max response [8] 1.45% and 13.5%

COc1ccc(OC)cc1
inactive: Potency [1] | Potency [2] | Potency [3] | activation [5] 0.641% | max response [6] -4.92% | Potency [10] | outcome [7] | Potency [9] | max response [8] 4.82%

CCC1CO1 (centres undefined)
inactive: Potency [1] | Potency [2] | Potency [3] | activation [5] 0.0109% | max response [6] -1.3% | Potency [10] | outcome [7] | Potency [9] | max response [8] 1.19%
